Reference: the supplement of paper PMC11732987, “Enantioselective OTUD7B fragment discovery through chemoproteomics screening and high-throughput optimisation” (Communications Chemistry, 2025)

Legend:
Test in all cases: log2 ratio of Biotin-Ahx-Ub-VS probe labelling (fragment/DMSO); higher = less target engagement (more negative = stronger competition), active = hit call of the paper (q ≤ 0.05, log2 ratio ≤ -1)
Conditions in all cases: compound concentration: 200 uM; treatment time: 3 h
USP42 = target: T1, USP42 (UniProt Q9H9J4)
T1 sequence (whole entry): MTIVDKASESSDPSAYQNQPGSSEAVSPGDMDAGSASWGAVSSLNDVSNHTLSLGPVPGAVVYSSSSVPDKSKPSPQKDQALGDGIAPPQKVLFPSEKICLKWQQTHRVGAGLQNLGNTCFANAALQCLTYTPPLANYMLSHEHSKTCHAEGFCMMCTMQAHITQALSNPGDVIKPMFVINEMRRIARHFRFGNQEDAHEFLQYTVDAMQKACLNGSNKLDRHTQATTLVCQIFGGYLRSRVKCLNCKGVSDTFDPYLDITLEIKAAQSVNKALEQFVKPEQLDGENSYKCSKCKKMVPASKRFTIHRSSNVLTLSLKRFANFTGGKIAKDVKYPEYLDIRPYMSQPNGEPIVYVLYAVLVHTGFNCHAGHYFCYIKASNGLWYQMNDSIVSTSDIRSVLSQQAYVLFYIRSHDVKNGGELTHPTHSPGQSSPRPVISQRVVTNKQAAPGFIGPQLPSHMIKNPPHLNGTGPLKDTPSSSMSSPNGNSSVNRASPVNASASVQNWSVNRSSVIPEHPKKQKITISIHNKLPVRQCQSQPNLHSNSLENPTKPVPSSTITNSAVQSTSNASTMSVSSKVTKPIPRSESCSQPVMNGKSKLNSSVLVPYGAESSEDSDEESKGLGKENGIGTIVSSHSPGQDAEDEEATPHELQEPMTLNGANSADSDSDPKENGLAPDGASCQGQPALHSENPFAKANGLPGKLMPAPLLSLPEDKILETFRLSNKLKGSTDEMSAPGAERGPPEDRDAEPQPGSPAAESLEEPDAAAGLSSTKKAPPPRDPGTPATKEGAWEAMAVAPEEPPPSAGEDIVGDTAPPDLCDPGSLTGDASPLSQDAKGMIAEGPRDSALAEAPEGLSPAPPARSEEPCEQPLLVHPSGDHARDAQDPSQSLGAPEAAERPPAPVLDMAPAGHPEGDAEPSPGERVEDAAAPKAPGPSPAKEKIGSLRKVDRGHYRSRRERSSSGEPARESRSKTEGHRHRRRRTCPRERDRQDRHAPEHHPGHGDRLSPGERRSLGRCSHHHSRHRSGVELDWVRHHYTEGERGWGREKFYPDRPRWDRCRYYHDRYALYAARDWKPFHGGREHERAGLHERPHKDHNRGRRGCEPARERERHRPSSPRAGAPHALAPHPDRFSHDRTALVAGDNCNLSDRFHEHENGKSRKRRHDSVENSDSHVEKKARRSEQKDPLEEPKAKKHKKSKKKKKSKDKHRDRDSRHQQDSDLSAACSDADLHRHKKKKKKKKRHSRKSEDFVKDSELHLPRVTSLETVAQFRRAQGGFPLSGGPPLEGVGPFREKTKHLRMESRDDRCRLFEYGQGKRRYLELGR
In short: (§1)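 HEK293T lysate (495 µg per sample, in Tris/CHAPS/IGEPAL buffer with protease inhibitors) was treated in triplicate with fragment at 200 µM or with DMSO for 3 h. It was then treated with Biotin-Ahx-Ub-VS (0.5 µM final) for 1 h. Labelled DUBs were NeutrAvidin-enriched, digested with LysC and trypsin, and run by diaPASEF LC-MS/MS. Spectronaut label-free quantities were global-median-normalised. Values are average log2 ratios fragment/DMSO by unpaired t-test, using proteins with ≥2 unique peptides.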

USP46 = USP46 (UniProt P62068)
In short: as §1

USP47 = target: T2, USP47 (UniProt Q96K76)
T2 sequence (whole entry): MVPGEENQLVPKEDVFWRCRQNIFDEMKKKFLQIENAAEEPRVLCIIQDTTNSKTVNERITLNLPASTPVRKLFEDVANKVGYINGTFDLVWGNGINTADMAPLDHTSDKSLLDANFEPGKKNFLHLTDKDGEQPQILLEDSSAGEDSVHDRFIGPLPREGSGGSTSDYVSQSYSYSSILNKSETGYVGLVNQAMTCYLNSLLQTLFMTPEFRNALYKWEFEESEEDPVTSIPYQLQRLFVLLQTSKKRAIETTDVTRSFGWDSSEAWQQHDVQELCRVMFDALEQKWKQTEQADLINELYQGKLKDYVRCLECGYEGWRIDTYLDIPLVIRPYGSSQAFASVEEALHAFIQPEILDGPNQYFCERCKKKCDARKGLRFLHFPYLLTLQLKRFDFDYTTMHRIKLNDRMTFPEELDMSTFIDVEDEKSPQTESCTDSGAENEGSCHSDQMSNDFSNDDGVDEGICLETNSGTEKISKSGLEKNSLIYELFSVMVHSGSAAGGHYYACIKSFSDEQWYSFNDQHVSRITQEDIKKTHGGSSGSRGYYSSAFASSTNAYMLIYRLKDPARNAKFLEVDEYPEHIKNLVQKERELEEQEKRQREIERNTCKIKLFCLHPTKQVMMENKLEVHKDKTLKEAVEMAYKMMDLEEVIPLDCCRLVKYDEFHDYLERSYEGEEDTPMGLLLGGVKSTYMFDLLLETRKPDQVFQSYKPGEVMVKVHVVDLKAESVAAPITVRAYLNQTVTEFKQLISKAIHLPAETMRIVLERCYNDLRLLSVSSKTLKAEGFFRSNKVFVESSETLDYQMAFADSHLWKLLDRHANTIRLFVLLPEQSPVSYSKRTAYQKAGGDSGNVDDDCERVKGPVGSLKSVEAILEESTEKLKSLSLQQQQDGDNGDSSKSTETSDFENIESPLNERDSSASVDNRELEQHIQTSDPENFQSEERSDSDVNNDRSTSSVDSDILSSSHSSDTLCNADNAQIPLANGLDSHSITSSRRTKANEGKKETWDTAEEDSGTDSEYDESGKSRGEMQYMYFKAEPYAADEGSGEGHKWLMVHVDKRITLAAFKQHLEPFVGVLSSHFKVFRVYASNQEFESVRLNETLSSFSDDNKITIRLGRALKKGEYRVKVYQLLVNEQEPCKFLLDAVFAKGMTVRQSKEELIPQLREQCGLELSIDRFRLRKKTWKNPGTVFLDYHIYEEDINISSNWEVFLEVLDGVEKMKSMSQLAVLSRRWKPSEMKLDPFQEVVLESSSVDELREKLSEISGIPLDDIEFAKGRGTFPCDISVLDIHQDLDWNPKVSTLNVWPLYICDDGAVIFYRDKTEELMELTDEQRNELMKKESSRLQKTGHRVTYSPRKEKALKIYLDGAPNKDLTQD
In short: as §1

USP48 = target: T3, USP48 (UniProt Q86UV5)
T3 sequence (whole entry): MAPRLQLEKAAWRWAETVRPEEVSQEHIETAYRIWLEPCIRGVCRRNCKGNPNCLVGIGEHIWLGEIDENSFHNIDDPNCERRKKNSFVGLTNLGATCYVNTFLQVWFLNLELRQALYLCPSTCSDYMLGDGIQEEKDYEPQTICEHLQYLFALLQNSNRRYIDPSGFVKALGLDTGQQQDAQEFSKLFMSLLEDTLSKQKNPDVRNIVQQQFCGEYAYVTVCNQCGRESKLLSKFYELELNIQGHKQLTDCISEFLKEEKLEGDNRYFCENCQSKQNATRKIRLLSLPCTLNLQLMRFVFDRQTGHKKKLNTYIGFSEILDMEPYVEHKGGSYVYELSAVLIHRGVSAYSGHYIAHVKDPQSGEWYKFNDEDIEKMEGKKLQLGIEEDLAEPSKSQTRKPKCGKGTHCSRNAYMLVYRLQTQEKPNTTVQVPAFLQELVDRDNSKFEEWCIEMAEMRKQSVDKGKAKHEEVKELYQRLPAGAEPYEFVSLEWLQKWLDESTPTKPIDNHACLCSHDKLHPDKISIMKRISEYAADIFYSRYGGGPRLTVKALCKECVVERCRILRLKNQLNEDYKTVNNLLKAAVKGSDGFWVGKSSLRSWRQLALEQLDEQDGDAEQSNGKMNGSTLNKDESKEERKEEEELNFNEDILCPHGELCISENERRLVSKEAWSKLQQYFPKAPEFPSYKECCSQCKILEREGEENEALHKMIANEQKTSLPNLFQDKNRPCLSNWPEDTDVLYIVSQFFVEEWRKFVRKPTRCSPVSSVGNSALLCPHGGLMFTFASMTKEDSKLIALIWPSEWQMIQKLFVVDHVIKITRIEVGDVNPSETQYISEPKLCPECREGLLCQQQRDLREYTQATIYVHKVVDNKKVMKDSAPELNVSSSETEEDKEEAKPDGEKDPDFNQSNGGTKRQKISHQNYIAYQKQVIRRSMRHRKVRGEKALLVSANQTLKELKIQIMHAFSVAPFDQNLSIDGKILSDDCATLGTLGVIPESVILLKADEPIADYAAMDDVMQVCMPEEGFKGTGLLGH
In short: as §1

USP5 = target: T4, USP5 (UniProt P45974)
T4 sequence (whole entry): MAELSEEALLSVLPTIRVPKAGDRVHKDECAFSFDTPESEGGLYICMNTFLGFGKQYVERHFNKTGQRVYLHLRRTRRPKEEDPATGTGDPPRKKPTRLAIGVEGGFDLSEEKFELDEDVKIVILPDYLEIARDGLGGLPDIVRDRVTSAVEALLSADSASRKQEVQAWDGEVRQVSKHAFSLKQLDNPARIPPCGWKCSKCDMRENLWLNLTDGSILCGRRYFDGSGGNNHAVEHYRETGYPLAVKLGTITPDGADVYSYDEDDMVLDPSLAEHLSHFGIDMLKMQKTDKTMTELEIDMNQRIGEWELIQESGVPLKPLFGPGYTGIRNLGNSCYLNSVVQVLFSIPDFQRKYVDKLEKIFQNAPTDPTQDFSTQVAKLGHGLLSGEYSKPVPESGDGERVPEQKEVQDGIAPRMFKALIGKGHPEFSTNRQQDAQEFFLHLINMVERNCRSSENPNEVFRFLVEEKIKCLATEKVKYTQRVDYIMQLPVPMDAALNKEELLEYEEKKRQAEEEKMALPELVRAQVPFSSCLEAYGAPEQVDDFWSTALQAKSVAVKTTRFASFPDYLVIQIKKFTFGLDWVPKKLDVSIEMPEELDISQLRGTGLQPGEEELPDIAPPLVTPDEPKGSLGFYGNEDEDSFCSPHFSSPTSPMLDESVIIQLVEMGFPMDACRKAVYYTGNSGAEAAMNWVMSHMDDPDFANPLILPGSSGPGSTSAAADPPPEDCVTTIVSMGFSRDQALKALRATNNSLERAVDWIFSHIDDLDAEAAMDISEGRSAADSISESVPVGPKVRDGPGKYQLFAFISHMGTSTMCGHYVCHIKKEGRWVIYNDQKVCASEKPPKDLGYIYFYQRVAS
In short: as §1

USP54 = USP54 (UniProt Q70EL1)
In short: as §1

USP7 = USP7 (UniProt Q93009)
In short: as §1

USP8 = target: T5, USP8 (UniProt P40818)
T5 sequence (whole entry): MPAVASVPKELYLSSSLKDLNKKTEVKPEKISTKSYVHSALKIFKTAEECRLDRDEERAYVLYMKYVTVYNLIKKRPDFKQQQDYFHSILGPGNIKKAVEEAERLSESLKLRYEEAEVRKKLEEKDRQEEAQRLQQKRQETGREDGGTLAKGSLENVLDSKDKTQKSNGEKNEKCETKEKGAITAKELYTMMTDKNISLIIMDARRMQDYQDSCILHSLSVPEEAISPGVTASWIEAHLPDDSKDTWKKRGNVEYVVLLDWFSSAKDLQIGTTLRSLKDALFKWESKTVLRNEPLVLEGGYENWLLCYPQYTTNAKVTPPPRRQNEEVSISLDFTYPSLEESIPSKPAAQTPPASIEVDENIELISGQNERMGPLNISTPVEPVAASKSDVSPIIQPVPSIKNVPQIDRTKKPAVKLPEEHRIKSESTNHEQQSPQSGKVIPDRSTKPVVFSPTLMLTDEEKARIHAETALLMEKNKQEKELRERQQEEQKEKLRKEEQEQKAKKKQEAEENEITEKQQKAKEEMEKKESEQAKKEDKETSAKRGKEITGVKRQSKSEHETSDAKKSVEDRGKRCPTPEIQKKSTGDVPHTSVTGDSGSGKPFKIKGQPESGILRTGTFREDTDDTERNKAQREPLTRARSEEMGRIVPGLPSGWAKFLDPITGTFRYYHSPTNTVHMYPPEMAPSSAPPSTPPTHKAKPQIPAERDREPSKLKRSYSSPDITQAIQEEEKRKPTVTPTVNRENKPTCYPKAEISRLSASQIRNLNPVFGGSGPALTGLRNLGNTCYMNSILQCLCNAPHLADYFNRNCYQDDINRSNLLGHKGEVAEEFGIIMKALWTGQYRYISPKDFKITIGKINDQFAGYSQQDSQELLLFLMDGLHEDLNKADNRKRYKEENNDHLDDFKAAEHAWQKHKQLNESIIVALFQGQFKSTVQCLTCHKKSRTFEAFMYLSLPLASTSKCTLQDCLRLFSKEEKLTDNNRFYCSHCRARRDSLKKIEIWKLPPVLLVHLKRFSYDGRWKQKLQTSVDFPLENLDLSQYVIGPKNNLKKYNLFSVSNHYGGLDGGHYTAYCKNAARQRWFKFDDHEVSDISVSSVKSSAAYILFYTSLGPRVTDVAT
In short: as §1

Measured: log2 ratio of Biotin-Ahx-Ub-VS probe labelling

Chain of USP46 (P62068 whole entry): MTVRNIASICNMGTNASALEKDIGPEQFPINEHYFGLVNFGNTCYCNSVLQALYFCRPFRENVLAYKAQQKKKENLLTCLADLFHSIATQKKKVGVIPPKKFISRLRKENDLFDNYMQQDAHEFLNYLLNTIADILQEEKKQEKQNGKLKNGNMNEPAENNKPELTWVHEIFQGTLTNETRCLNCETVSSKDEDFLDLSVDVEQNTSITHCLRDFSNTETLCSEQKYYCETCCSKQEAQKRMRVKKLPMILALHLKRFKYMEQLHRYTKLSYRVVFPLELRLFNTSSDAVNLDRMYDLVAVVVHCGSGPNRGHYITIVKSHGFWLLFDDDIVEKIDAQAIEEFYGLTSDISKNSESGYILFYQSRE
Chain of USP7 (Q93009 whole entry, looked up): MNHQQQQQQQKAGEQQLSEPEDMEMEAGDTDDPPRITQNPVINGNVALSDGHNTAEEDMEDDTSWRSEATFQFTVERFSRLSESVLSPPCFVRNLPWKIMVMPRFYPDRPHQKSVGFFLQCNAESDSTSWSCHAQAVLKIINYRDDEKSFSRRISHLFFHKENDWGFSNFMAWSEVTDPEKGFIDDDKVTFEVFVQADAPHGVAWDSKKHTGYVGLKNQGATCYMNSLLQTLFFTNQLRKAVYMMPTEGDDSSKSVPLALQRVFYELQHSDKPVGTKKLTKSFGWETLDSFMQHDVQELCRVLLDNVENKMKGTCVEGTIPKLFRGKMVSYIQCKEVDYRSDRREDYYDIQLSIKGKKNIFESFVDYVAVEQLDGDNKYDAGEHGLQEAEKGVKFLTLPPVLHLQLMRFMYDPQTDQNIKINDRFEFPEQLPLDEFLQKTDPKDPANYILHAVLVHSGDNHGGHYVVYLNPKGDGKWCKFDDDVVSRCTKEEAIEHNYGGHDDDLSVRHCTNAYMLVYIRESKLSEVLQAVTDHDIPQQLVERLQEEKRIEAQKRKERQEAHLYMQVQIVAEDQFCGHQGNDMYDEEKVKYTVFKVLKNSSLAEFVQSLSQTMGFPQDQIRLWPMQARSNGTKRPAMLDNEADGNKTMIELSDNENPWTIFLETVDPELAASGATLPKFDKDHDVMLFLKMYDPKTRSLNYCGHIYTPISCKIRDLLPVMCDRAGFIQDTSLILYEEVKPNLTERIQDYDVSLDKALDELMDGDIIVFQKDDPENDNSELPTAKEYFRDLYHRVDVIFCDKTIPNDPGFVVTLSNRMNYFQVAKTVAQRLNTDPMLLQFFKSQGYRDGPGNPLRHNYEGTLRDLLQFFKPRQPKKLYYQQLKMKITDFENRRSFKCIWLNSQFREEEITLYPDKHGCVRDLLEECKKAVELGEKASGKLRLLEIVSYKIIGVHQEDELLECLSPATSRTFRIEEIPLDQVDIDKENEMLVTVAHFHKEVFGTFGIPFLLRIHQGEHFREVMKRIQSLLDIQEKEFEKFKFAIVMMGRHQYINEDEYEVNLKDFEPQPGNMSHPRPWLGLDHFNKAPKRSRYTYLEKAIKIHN
Chain of USP54 (Q70EL1 whole entry): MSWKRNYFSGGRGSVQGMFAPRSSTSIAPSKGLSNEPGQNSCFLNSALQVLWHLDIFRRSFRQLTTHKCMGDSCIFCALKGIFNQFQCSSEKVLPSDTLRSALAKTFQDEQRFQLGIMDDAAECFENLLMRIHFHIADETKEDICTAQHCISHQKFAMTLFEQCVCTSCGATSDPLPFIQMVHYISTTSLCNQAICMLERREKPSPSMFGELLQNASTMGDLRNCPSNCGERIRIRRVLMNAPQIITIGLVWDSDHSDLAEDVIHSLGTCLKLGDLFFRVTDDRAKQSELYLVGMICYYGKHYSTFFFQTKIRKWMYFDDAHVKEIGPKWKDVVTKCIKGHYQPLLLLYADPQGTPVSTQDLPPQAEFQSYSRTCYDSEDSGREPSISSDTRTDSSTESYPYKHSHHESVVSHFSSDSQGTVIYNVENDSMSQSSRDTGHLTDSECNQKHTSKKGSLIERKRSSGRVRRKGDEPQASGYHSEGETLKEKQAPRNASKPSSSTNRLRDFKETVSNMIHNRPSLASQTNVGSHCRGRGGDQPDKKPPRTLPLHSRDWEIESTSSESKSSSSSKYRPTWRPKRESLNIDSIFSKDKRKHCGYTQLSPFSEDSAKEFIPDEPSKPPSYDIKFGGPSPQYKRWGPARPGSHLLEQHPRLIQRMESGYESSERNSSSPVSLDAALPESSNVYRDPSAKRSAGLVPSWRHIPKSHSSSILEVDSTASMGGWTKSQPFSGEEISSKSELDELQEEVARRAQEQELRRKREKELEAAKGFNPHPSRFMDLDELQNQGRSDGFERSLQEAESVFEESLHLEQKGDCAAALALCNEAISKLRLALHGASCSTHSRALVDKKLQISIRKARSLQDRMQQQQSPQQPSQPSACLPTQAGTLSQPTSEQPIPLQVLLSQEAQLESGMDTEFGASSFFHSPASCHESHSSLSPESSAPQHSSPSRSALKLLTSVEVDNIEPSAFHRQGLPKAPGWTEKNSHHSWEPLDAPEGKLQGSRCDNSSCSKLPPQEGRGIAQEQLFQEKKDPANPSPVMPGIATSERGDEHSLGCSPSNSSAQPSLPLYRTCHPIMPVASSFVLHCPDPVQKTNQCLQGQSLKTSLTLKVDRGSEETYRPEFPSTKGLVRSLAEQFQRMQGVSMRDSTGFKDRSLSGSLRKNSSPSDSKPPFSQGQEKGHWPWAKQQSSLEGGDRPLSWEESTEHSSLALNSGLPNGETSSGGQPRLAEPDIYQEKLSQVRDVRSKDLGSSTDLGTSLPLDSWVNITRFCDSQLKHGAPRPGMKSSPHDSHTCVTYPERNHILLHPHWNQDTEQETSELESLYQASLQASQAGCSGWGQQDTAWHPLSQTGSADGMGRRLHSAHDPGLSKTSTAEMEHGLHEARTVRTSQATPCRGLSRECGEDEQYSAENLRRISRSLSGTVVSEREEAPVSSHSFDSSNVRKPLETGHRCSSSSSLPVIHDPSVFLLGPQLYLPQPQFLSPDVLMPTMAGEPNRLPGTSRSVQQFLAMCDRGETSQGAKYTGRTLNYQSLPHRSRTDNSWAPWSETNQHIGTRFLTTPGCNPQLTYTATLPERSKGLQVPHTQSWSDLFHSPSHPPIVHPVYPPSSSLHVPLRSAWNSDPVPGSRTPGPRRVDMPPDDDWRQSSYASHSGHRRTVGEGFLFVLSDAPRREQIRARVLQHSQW

COCC1C=CCCN1C(=O)CCl (stereo not drawn)
inactive: USP42 -0.485 | USP46 0.0708 | USP47 -0.789 | USP48 -0.152 | USP5 0.0548 | USP54 0.237 | USP7 -0.21 | USP8 -0.0182
